Results published in PubChem BioAssay (NCATS).
Inconclusive results are not listed. Values without a mark were called inactive. The call rests on the fitted dose curve; in most records, active means well fitted cell-killing curve with a large enough effect; inconclusive means small, poorly fitted or top-dose-only effect, or effect the other way; inactive means no such curve, though single readings can be large or run the other way.

Assay: Viability qHTS for spleen associated tyrosine kinase inhibitor (SYKi) naive MV4-11 cells (AID 1963823); further: nearly all actives have a fitted effect of over 40% in size
Settings: MV4-11 AML viability, CellTiter-Glo luminescence, 72 h; series mostly up to 45 µM; viability (% of control): at the top concentration
Outline: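 CellTiter-Glo luminescence, 10 min room-temperature incubation, gave viability. Cells: naive MV4-11 (500/well), treated 72 hr at 37 C, 5% CO2.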

| Structure (SMILES) | viability (% of control) |
| --- | --- |
| CN1C2CCC1CC(OC(=O)N1Cc3ccccc3NC1=O)C2 (stereo not given) | 103% |
| c1ccc([C@@H]2C[C@H]2NC2CCNCC2)cc1 | 1.98% |
| CCC(C(N)=O)N1CCCC1=O (stereo not given) | 107% |
| Cc1c(Cl)cccc1S(=O)(=O)Nc1nc(CC(=O)N2CCN(C)CC2)cs1 | 63.5% |
| CCCCCCn1c(=O)c(C(=O)Nc2ccc(C(=O)OCCC)cc2)c(O)c2ccccc21 | 62.6% [at 9.25 µM] |
| NC(=O)CN1CCCC1=O | 77.5% |
| COc1ccsc1CNCC[C@@]1(c2ccccn2)CCOC2(CCCC2)C1 | 103% |

Assay: Viability qHTS for spleen associated tyrosine kinase inhibitor (SYKi) drug resistant MV4-11 cells (AID 1963824); further: nearly all actives have a fitted effect of over 35% in size
Settings: SYKi-resistant MV4-11 viability, CellTiter-Glo, 72 h; series mostly up to 45 µM; viability, % of control: at the top concentration
Outline: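 CellTiter-Glo luminescence, read 10 min after reagent addition, reports viability after a 72 hr compound exposure. Cells are an MV4-11 line made resistant to SYK inhibition, seeded at 500 per well onto compound-containing plates.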

| Structure (SMILES) | viability, % of control |
| --- | --- |
| Cc1c(Cl)cccc1S(=O)(=O)Nc1nc(CC(=O)N2CCN(C)CC2)cs1 | 81.1% |
| CCCCCCn1c(=O)c(C(=O)Nc2ccc(C(=O)OCCC)cc2)c(O)c2ccccc21 | 83.2% [at 9.25 µM] |
| COc1ccsc1CNCC[C@@]1(c2ccccn2)CCOC2(CCCC2)C1 | 93.6% |
